# Measurements as given in PubChem BioAssay (EPA / NIEHS).
# Inconclusive results are not listed. Activity calls are given as the source filed them. How the source made its calls, unless noted: active means hit-call score of the fitted dose curve at least 0.9, where 1 is the maximum; inconclusive means response in the unintended direction; inactive means score below 0.9.
# Legend:
# [1] = molecular target: Estrogen receptor (Homo sapiens) (UniProt P03372); experiment: CCTE_Deisenroth_AIME_384WELL_LUC_Active: CCTE's 384-well Estrogen Receptor Transactivation Assay with AIME metabolic competence (ERTA luciferase; metabolism positive), Deisenroth Lab (AID 2284030)
# How it was run: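 Test chemicals (10-point series, 0.002 - 200 uM) were preincubated 2 hours with alginate-immobilized phenobarbital/beta-naphthoflavone-induced male Sprague Dawley rat liver S9; conditioned medium then went onto VM7Luc4E2 breast cells for 24 hour. Luciferase gain-of-signal fitted relative to 17beta-estradiol.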
# [2] = CCTE_Deisenroth_AIME_384WELL_CTox_Active: Cytotoxicity Assessment (CTOX) in CCTE's 384-well Estrogen Receptor Transactivation Assay with AIME metabolic competence (metabolism positive), Deisenroth Lab (AID 2284037);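 further: chemicals first conditioned 2 h by alginate-bound induced rat liver S9 before cells; activity means signal loss indicating cell death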
# How it was run: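 Cytotoxicity in VM7Luc4E2 breast cells, 24 hour, measured as protease-substrate fluorescence loss, after 2-hour metabolic conditioning with induced rat hepatic S9 in alginate microspheres. Concentrations 0.002 - 200 uM, 10 points, bidirectional fitting.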
# [3] = molecular target: Estrogen receptor (Homo sapiens) (UniProt P03372); experiment: CCTE_Deisenroth_AIME_384WELL_LUC_Inactive: CCTE's 384-well Estrogen Receptor Transactivation Assay without AIME metabolic competence (ERTA luciferase; metabolism negative), Deisenroth Lab (AID 2284038);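 further: VM7Luc4E2 breast cells given medium preincubated 2 h with S9-free microspheres; hits raise estrogen receptor luciferase signal so potencies reflect agonists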
# How it was run: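 VM7Luc4E2 ER transactivation, luciferase bioluminescence after 24 h, using medium pre-incubated 2 h with S9-free alginate microspheres. Concentrations 0.002–200 uM; gain of signal fitted relative to 17beta-estradiol.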
# [4] = CCTE_Deisenroth_AIME_384WELL_CTox_Inactive: Cytotoxicity Assessment (CTOX) in CCTE's 384-well Estrogen Receptor Transactivation Assay without AIME metabolic competence (metabolism negative), Deisenroth Lab (AID 2284039);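 further: cell viability via live-cell protease substrate cleaved to fluorescent probe; cells exposed 24 h to medium preincubated 2 h with alginate-water beads without S9; loss of fluorescence signal means loss of viability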
# How it was run: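 Metabolism-negative arm: chemicals (10-point, 0.002 - 200 uM) preincubated 2 h with alginate-water lids, medium moved onto VM7Luc4E2 cells for 24 h. Fluorescent live-cell protease readout; bidirectional curve fit.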
# [5] = molecular target: Estrogen receptor (Homo sapiens) (UniProt P03372); experiment: CCTE_Deisenroth_AIME_384WELL_LUC_Shift: CCTE's 384-well Estrogen Receptor Transactivation Assay with AIME metabolic competence data shift (ERTA luciferase; difference in metabolism positive and negative), Deisenroth Lab (AID 2284041; active means hit-call score of the fitted dose curve at least 0.9, where 1 is the maximum; inactive means score below 0.9;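 further: shift is response with S9 minus without S9 so positive means metabolism raised ER signal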)
# How it was run: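 Test chemicals (0.002–200 uM, 10-point) were pre-incubated 2 h with alginate microspheres containing phenobarbital/beta-naphthoflavone-induced male Sprague Dawley rat liver S9 or water, then medium was transferred to VM7Luc4E2 cells for 24 h luciferase readout; shift = S9-positive minus S9-negative normalized response.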
# [6] = CCTE_Shafer_MEA_acute_synchrony_index: CCTE's Neural Acute Assay for Synchrony, Shafer Lab (AID 2284027; active means hit-call score of the fitted dose curve at least 0.9, where 1 is the maximum; inactive means score below 0.9;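 further: network synchrony index of spontaneous spiking in primary rat cortical neurons on MEAs; fitted for loss of signal so actives lower synchrony relative to DMSO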)
# How it was run: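 The synchrony index is taken as percent change per well between a 40 min baseline and a 40 min recording with compound (0.03–40 uM), at 37C. Rat cortical cultures on multiwell MEAs at DIV 13 or 15, spike threshold 8× rms noise.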
# [7] = CCTE_Shafer_MEA_dev_firing_rate_mean: CCTE's Neural Network Formation Assay for Mean Firing Rate, Shafer Lab (AID 2284031; active means hit-call score of the fitted dose curve at least 0.9, where 1 is the maximum; inactive means score below 0.9;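 on AC50: curve fitted for loss of firing so AC50 reflects decreased mean firing rate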)
# How it was run: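 Spike frequency (spikes/recording length, averaged over active electrodes) was recorded on days 5, 7, 9 and 12 and collapsed to AUC; rat cortical cultures received compound continuously over 12 days of network development.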
# [8] = CCTE_Shafer_MEA_dev_per_burst_spike_percent: CCTE's Neural Network Formation Assay for Percent of Spikes in a Burst, Shafer Lab (AID 2284032; active means hit-call score of the fitted dose curve at least 0.9, where 1 is the maximum; inactive means score below 0.9;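 on AC50: fitted as a decrease in burst spike percentage below DMSO baseline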)
# How it was run: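 Value is trapezoidal AUC over recordings on days 5, 7, 9 and 12 of the well-mean fraction of spikes falling in single-electrode bursts; rat cortical cultures exposed continuously from plating, treatment renewed DIV 5 and 9, fitted downward against DMSO.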
# [9] = CCTE_Shafer_MEA_dev_burst_rate: CCTE's Neural Network Formation Assay for Burst Rate, Shafer Lab (AID 2284042; active means hit-call score of the fitted dose curve at least 0.9, where 1 is the maximum; inactive means score below 0.9;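 on AC50: potency for loss of burst rate below DMSO control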)
# How it was run: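 Cells plated, treated day 0; recorded DIV 5, 7, 9, 12; fed and re-treated DIV 5, 9. Endpoint: bursts per recording time, active-electrode well mean, trapezoidal AUC, fitted in decreasing direction against DMSO baseline.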
# [10] = CCTE_Shafer_MEA_dev_per_burst_interspike_interval: CCTE's Neural Network Formation Assay for Burst Interspike Interval, Shafer Lab (AID 2284044; active means hit-call score of the fitted dose curve at least 0.9, where 1 is the maximum; inactive means score below 0.9;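 on AC50: potency for a decrease of within-burst interspike interval below DMSO level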)
# How it was run: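 Rat cortical primary cultures, 16 electrodes/well; compound from plating, renewed with full media change DIV 5 and 9. Spikes via adaptive detector; per-burst ISI well-mean over active bursting electrodes; AUC of DIV 5/7/9/12 recordings; loss-direction fit vs DMSO.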
# Sequence of Estrogen receptor (Homo sapiens) (P03372 whole entry, looked up): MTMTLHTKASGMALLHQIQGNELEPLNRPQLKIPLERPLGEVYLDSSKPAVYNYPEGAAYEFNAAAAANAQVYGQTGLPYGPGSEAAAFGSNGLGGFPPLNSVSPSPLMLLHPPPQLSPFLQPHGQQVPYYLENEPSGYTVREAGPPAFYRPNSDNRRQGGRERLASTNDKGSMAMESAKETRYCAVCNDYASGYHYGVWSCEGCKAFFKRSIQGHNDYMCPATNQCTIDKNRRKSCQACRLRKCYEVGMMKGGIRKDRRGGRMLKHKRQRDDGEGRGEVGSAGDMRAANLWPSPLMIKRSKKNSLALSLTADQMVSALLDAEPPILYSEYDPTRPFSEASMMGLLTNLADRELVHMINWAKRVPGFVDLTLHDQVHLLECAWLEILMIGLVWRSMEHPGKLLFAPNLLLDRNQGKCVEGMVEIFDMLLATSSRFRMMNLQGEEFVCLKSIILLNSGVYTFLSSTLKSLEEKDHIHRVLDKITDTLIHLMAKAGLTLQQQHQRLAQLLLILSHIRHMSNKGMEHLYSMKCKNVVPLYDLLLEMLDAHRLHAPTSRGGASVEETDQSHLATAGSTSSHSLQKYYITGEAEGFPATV
structure (smiles),measurement,setting,value
CCN(CC)c1ccccc1,outcome,[1],inactive
same,outcome,[2],inactive
same,outcome,[3],inactive
same,outcome,[4],inactive
same,outcome,[5],inactive
CCOP(=S)(Oc1ccc([N+](=O)[O-])cc1)c1ccccc1 (stereo not given),outcome,[6],inactive
same,AC50,[1],19.6 µM (active)
same,AC50,[3],15.5 µM (active)
same,outcome,[4],inactive
same,outcome,[5],inactive
CCC1(c2ccccc2)C(=O)N=C(O)NC1=O (stereo not given),outcome,[6],inactive
same,outcome,[7],inactive
same,outcome,[8],inactive
same,outcome,[9],inactive
same,outcome,[10],inactive
CC(Cl)(Cl)C(=O)O,outcome,[6],inactive
same,outcome,[1],inactive
same,outcome,[3],inactive
same,outcome,[5],inactive
COCCOCCO,outcome,[6],inactive
same,outcome,[1],inactive
same,outcome,[3],inactive
same,outcome,[4],inactive
same,outcome,[5],inactive
[N-]=[N+]=[N-],outcome,[6],inactive
same,outcome,[1],inactive
same,outcome,[3],inactive
same,outcome,[5],inactive
Cc1ccc(N)cc1N,outcome,[6],inactive
COP(=O)(CCC(=O)NCO)OC,outcome,[6],inactive
OCC1CO1 (stereo not given),outcome,[1],inactive
same,outcome,[2],inactive
same,outcome,[3],inactive
same,outcome,[4],inactive
same,outcome,[5],inactive
ClC(Cl)c1ccccc1,outcome,[1],inactive
same,outcome,[2],inactive
same,outcome,[3],inactive
same,outcome,[4],inactive
same,outcome,[5],inactive
c1ccc(OP(Oc2ccccc2)Oc2ccccc2)cc1,AC50,[1],76.8 µM (active)
same,outcome,[7],inactive
same,outcome,[8],inactive
same,outcome,[2],inactive
same,AC50,[3],75.4 µM (active)
same,outcome,[4],inactive
same,AC50,[5],60.5 µM (active)
same,outcome,[9],inactive
same,outcome,[10],inactive
CCCCc1ccccc1,outcome,[1],inactive
same,outcome,[2],inactive
same,outcome,[3],inactive
same,outcome,[4],inactive
same,outcome,[5],inactive
Nc1ccc2ccccc2c1,outcome,[6],inactive
same,AC50,[1],13.8 µM (active)
same,outcome,[2],inactive
same,outcome,[3],inactive
same,outcome,[4],inactive
same,outcome,[5],inactive
Nc1ccc(Cl)cc1,outcome,[1],inactive
same,outcome,[2],inactive
same,outcome,[3],inactive
same,outcome,[4],inactive
same,outcome,[5],inactive
ClC1=C(Cl)C2(Cl)C3C(Cl)C(Cl)CC3C1(Cl)C2(Cl)Cl (stereo not given),AC50,[6],283 nM (active)
same,AC50,[7],4.35 µM (active)
same,AC50,[8],6.7 µM (active)
same,AC50,[9],7.48 µM (active)
same,AC50,[10],3.93 µM (active)
